Autofluor counter: counter-screen for toxin protease inhibitors: compound fluorescence. compound autofluorescence counterscreen, microsphere flow cytometry; hits give high values. fluorescence intensity (concentration not given with the values). actives 3.1% (n = 360,000). AID 624483; in the data active = fluorescence intensity above about 16000; inconclusive = no clear call, values can overlap the other calls
Anthrax LF inh2: Bacillus anthracis LF protease inhibitors, primary screen, biochemical, multiplex microsphere, MLPCN library. multiplex microsphere protease cleavage assay. actives 0.12% (n = 360,000). AID 588501, 2011. inhibition, % at 10 µM. Lethal factor (Bacillus anthracis), P15917; also: plate controls were buffer without enzyme for full effect and enzyme alone for no effect
Target sequence (P15917 whole entry, looked up): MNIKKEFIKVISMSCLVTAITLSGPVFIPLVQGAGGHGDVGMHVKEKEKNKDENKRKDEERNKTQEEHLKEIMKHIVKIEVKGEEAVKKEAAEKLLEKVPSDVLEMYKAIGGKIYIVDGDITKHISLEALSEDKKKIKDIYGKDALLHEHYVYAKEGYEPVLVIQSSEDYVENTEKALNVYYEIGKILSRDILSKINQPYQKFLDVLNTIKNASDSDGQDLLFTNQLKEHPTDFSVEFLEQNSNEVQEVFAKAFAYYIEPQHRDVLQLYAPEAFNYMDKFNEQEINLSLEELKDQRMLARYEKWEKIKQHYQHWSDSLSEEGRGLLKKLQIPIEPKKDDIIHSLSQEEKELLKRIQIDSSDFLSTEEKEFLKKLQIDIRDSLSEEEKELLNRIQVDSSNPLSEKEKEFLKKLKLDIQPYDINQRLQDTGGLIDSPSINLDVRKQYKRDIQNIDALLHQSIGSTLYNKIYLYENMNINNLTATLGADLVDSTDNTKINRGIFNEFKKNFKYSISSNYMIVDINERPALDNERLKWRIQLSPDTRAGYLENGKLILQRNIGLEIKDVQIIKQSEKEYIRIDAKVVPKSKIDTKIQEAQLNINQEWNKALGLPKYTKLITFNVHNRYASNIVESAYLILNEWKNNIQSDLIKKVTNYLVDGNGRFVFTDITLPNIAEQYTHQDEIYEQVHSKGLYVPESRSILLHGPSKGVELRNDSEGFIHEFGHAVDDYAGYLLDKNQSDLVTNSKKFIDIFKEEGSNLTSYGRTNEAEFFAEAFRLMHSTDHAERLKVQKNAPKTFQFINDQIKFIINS
BoNT A protease: BoNT/A light chain protease inhibitors, primary screen, biochemical, flow cytometry, MLPCN library; inhibition, % at 10 µM; Botulinum neurotoxin type A light chain protease (Clostridium botulinum A str. ATCC 3502); actives 0.17% (n = 360,000); multiplex microsphere protease substrate cleavage; also: plate controls were buffer without enzyme for full effect and enzyme alone for no effect
BoNT F protease: BoNT/F light chain protease inhibitors, primary screen, biochemical, flow cytometry, MLPCN library; Botulinum neurotoxin type F light chain protease (Clostridium botulinum); inhibition, % at 10 µM; Multiplex microsphere protease cleavage assay; AID 588497, 2011; actives 0.22% (n = 360,000); in the data active = inhibition above about 35%, passing the limit was not always enough; inconclusive = no clear call, values can overlap the other calls; also: plate controls were buffer without enzyme for full effect and enzyme alone for no effect
* = called active by the depositor; ! = not active in a repeat. Sampled rows, rich in hits. Any-hit rate of the full collection: about 3.5%. Rule as the data show it, unless noted: active = inhibition above about 30%; inconclusive = no clear call, values can overlap the other calls; inactive = below that.

Screening Cc1ccc(Oc2nsnc2N2CCOCC2)cc1 returned Autofluor counter 20142*, Anthrax LF inh2 -0.8, BoNT A protease -1.0 and BoNT F protease -6.1.
Screening O=C1NCC(CN(c2ccccc2)c2ccccc2)O1 (stereo not drawn) returned Autofluor counter 19299*, Anthrax LF inh2 -2.8, BoNT A protease 3.0 and BoNT F protease 4.3.
Screening CCc1nnc(NC(=O)CN2CC(C)OC(C)C2)s1 (stereo not drawn) returned Autofluor counter 3060, Anthrax LF inh2 -9.0, BoNT A protease 1.6 and BoNT F protease 34.5*.
`Cc1cccc(C)c1NC(=O)C1C2C=CC(C2)C1C(=O)O` (stereo not drawn) gave Autofluor counter 3546, Anthrax LF inh2 -2.4, BoNT A protease 2.1 and BoNT F protease 2.6.
COc1ccc(NC(=O)c2ccc(COc3ccc(C)cc3)o2)cc1 was read as Autofluor counter 4326, Anthrax LF inh2 -0.3, BoNT A protease -0.2 and BoNT F protease -0.9.
O=[N+]([O-])c1cccc(S(=O)(=O)N2CCCCC2)c1 was read as Autofluor counter 3821, Anthrax LF inh2 -4.7, BoNT A protease -0.1 and BoNT F protease 24.1.
For Cc1cccc(/C=N\Nc2cn[nH]c(=O)c2Cl)c1 the results were Autofluor counter 17627*, Anthrax LF inh2 2.6, BoNT A protease 11.8 and BoNT F protease 10.6.
`CCn1c(SCC(=O)c2ccc(Br)cc2)nnc1C(C)NC(=O)Cc1ccc(OC)cc1` (stereo not drawn) gave Autofluor counter 17649*, Anthrax LF inh2 -9.7, BoNT A protease -4.5 and BoNT F protease -5.2.
Screening Cc1ccc2c(c1)c1c3n2CCCN(Cc2ccccc2)C3CCC1 (stereo not drawn) returned Autofluor counter 16950*, Anthrax LF inh2 -3.3, BoNT A protease inconclusive and BoNT F protease -11.4.
Screening O=C(C1CCCCC1)N1CCN(S(=O)(=O)c2cccc([N+](=O)[O-])c2)CC1 returned Autofluor counter 5380, Anthrax LF inh2 -0.2, BoNT A protease -1.0 and BoNT F protease 2.8.
For C=CCn1c(Cc2csc(N)n2)nnc1SCC(=O)Nc1ccc(C(=O)OCC)cc1 the results were Autofluor counter 7701, Anthrax LF inh2 0.6, BoNT A protease -1.2 and BoNT F protease -11.4.
`CCOC(=O)c1c(CN2CCN(c3ccccc3)CC2)oc2ccc(O)cc12` gave Autofluor counter 6019, Anthrax LF inh2 -3.0, BoNT A protease -0.9 and BoNT F protease -9.9.
Screening COc1ccc2[nH]cc(S(=O)(=O)c3ccc(C(C)C)cc3)c(=O)c2c1 returned Autofluor counter 4237, Anthrax LF inh2 -0.2, BoNT A protease 0.1 and BoNT F protease -0.2.
Screening CC1CCCCN1CCNC(=O)C1CCN(S(=O)(=O)c2cccc3cccnc23)CC1 (stereo not drawn) returned Autofluor counter 17441*, Anthrax LF inh2 -3.2, BoNT A protease -4.3 and BoNT F protease -10.7.
For O=C(CC(C(=O)N1CCc2ccccc21)n1ccnc1)NCC1CCCO1 (stereo not drawn) the results were Autofluor counter 22602*, Anthrax LF inh2 -0.5, BoNT A protease 3.7 and BoNT F protease 2.4.
COc1cccc(-c2cnc(C(O)c3ccc(C)cc3C)[nH]2)c1 (stereo not drawn) was read as Autofluor counter 2901, Anthrax LF inh2 -3.8, BoNT A protease -0.4 and BoNT F protease -13.2.
`O=C(COc1ccc(Cl)cc1Cl)N1CCN(c2ccccn2)CC1` gave Autofluor counter 3739, Anthrax LF inh2 1.8, BoNT A protease -0.2 and BoNT F protease -3.7.
Screening Cc1ccc(OCC(=O)N2CCN(C(=O)c3ccco3)CC2)cc1 returned Autofluor counter 3896, Anthrax LF inh2 -3.9, BoNT A protease -0.8 and BoNT F protease -5.6.
Screening CCOC(=O)c1c(-c2ccc(C)o2)csc1NC(=O)CN(C)CC(=O)Nc1ccc(C)cc1 returned Autofluor counter 20236*, Anthrax LF inh2 -4.5, BoNT A protease 1.0 and BoNT F protease 0.6.
COc1ccccc1C(=O)NC(=O)COC(=O)c1ccc(Br)o1 was read as Autofluor counter 4977, Anthrax LF inh2 2.5, BoNT A protease 1.7 and BoNT F protease 3.3.
For CCCCc1ccc(-c2csc(/C(C#N)=C\c3ccc(C)o3)n2)cc1 the results were Autofluor counter 22503*, Anthrax LF inh2 3.5, BoNT A protease 6.4 and BoNT F protease 0.7.
Screening CCOC(=O)C1=C(COC(=O)CSc2ccc(C)cc2)NC(=O)NC1C (stereo not drawn) returned Autofluor counter 8023, Anthrax LF inh2 4.6, BoNT A protease -0.5 and BoNT F protease 6.6.
`CN(C)Cc1c(O)ccc2occ(C(=O)c3ccccc3)c12` gave Autofluor counter 22642*, Anthrax LF inh2 3.6, BoNT A protease 1.6 and BoNT F protease 2.3.
CCCOc1ccc(/C=C/C(=O)NC2CCCCC2)cc1 was read as Autofluor counter 3629, Anthrax LF inh2 -7.9, BoNT A protease 0.5 and BoNT F protease -16.0.

From PubChem
